Assay results published in PubChem BioAssay (NCATS).
Values joined by “and” are separate entries in the source; they are usually repeats but may differ in a detail not shown here. Identical values can stand only once. Records with an inconclusive call do not appear. Active and inactive are the calls of the source. Unless noted, calls come from the whole dose curve; as a rule, active = well fitted curve in the direction sought with a large enough effect; inconclusive = small, poorly fitted or top-dose-only effect, or another doubt; inactive = no such curve, though single readings can be large; an effect the other way counts as inactive or inconclusive.

Legend:
[1] = target: Cytochrome P450 1A2 (Homo sapiens) (UniProt P05177); experiment: p450-cyp1a2 (AID 410; calls by dose curve; note: potency is the fitted concentration of half-maximal effect)
Sequence of Cytochrome P450 1A2 (Homo sapiens) (P05177 whole entry, looked up): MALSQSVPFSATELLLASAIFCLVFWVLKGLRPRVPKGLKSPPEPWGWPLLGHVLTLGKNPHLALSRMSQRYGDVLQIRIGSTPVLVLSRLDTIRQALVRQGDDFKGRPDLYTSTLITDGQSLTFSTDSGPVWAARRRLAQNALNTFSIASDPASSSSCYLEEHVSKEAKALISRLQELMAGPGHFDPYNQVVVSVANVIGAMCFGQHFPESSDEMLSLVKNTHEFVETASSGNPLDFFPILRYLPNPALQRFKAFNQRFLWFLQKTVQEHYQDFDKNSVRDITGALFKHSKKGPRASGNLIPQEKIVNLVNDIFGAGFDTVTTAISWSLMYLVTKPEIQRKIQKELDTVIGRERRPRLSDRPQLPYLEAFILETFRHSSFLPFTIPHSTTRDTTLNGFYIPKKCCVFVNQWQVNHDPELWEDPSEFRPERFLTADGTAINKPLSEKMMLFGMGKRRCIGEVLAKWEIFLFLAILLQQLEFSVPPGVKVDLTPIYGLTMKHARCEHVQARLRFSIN
In short: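 Human CYP1A2 (20nM) demethylated Luciferin-ME at its Km (100uM) in 100mM KPO4. After 10 min compound preincubation, NADPH regeneration ran the reaction 60 min at room temperature. Luciferin was read by luminescence, normalized to 57 uM furafylline.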

[2] = NFAT Signaling Pathway (AID 444; active = well fitted curve in either direction with a large enough effect, not every such curve was filed as active;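 note: carbachol stimulus at about its EC50 of 1 µM final; % is set by controls: 0 for no effect and ±100 for the full control effect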); conditions: Jurkat NFAT-bla M1, carbachol, beta-lactamase ratio, 5 h; at 17.2 µM (top of the series)
In short: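 Read-out: CCF4 FRET ratio (460 nm/530 nm) after 1 h RT dye loading, used for %activity and AC50 from titration series. Cells: Jurkat NFAT-β-lactamase/M1 line, treated with compound plus 1 uM carbachol for 5 h, 37 °C.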

[3] = target: Glucocorticoid receptor (Homo sapiens) (UniProt P04150); experiment: GR-GFP Redistribution (AID 450;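 active = compounds whose dose series gives a full or clear partial fitted curve of increased nuclear translocation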; note: potency is the fitted concentration of half-maximal effect); conditions: U2OS GR-GFP nuclear translocation, laser cytometry, 2 h
Sequence of Glucocorticoid receptor (Homo sapiens) (P04150 whole entry, looked up, the tested form may be a part): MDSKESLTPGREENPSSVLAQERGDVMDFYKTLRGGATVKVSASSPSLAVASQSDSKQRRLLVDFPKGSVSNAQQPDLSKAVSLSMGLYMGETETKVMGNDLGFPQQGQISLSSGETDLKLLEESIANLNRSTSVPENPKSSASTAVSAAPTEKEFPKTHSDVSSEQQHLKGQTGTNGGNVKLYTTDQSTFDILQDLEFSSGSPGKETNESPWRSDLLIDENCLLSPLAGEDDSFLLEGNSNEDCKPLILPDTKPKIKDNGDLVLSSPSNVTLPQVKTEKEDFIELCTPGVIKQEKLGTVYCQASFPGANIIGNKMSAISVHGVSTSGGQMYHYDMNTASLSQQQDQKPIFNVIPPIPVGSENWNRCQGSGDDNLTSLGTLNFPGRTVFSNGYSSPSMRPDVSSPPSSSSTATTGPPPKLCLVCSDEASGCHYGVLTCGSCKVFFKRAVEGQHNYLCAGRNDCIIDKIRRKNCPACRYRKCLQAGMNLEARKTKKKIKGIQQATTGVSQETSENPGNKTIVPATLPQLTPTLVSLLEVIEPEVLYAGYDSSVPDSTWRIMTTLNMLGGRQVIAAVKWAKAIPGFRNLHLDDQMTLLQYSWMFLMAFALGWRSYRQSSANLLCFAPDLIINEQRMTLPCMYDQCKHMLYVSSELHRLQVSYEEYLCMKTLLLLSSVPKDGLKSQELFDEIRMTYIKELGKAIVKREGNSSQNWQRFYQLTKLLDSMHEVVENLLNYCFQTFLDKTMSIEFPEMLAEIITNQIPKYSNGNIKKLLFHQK

[4] = target: Glucocorticoid receptor (Homo sapiens) (UniProt P04150); experiment: GR-EFC Redistribution (AID 451; calls by dose curve; note: potency is the fitted concentration of half-maximal effect); conditions: CHO-K1 GR-EFC translocation, beta-gal luminescence, 2 h
In short: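 Translocation of GR-ED fusion to nuclear EA restores b-gal, read by luminescence after 1 h room-temperature detection. Engineered CHO-K1 biosensor cells, 1,000/well, exposed 2 h at 37 C to titrations up to 46 uM final.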

[5] = target: Mitogen-activated protein kinase 10 (Mus musculus) (UniProt Q61831); experiment: JNK3 AlphaScreen Assay (AID 530; active = well fitted curve in either direction with a large enough effect, not every such curve was filed as active;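 note: kinase came from lysate of stimulated human HepG2 cells; signal reports phosphorylation of biotinylated GST-cJun 1-79 at Ser73 with 10 µM ATP; % is set by controls: 0 for no effect and ±100 for the full control effect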)
In short: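 Room-temperature AlphaScreen kinase assay; pre-activated HepG2 lysate as JNK3 source, biotin-GST-cJun(1-79) substrate, 10 uM ATP, compound 15 min preincubation.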

[6] = target: 3',5'-cyclic-AMP phosphodiesterase 4B (Homo sapiens) (UniProt Q07343); experiment: qHTS Assay for Inhibitors of PDE-IV (AID 607; active = well fitted activation curve with a large enough effect in the main read-out, with a control signal flat, not every such curve was filed as active; note: % of control where 0% means no effect)
Sequence of 3',5'-cyclic-AMP phosphodiesterase 4B (Homo sapiens) (Q07343 whole entry, looked up): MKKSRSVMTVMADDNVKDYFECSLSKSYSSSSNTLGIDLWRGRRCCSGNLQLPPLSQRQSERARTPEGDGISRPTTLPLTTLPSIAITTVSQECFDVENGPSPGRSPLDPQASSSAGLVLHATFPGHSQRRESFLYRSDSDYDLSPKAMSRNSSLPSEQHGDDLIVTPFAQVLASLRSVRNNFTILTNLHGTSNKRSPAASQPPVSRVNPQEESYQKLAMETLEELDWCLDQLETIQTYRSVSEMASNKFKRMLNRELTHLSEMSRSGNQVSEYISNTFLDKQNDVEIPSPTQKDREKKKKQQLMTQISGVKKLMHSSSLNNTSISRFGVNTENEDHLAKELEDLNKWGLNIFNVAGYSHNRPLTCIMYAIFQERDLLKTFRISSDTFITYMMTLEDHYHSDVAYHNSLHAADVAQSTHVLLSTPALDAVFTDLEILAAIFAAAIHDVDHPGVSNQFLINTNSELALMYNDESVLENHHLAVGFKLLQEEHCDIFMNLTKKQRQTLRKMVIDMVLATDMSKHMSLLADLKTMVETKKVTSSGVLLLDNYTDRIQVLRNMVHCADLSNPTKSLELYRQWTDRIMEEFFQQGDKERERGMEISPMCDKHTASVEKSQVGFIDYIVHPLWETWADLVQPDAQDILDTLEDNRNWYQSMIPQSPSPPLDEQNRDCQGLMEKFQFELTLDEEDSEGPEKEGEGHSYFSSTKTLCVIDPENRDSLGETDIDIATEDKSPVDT
In short: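 Cell-based read-out of cAMP via a modified cyclic nucleotide-gated channel and membrane potential dye (535/590 nm) in HEK293 cells expressing PDE4 endogenously. Compounds tested up to 22.9 uM final; 100 uM RO 20-1724 reference.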

[7] = target: Cytochrome P450 3A4 (Homo sapiens) (UniProt P08684); experiment: qHTS Assay for Inhibitors and Substrates of Cytochrome P450 3A4 (AID 884); note: % is set by controls: 0 for no effect and ±100 for the full control effect; nearly all actives have a fitted effect of over 50% in size
Sequence of Cytochrome P450 3A4 (Homo sapiens) (P08684 whole entry, looked up): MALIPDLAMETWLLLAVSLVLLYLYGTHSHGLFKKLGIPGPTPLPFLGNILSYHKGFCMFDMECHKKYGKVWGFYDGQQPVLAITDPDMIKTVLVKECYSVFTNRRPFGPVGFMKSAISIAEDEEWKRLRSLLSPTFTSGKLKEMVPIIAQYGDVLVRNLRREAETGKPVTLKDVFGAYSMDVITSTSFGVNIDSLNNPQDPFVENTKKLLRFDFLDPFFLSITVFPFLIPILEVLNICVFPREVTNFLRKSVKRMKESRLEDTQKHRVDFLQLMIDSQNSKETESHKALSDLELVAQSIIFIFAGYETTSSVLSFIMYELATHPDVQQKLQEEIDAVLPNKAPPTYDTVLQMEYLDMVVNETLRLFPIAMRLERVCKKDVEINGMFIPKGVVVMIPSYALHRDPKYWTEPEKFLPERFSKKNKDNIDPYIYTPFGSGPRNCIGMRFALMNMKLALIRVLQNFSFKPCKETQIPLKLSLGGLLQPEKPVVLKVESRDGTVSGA
In short: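 20 nM human CYP3A4 with 25 uM Luciferin-PPXE (at KM) in 200 mM KPO4, preincubated 10 min with compound; NADPH regeneration started a 60 min RT reaction. Luciferin detected by luminescence, normalized to 57 uM ketoconazole as full inhibition.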

[8] = target: Cytochrome P450 3A4 (Homo sapiens) (UniProt P08684); experiment: qHTS Assay for Activators of Cytochrome P450 3A4 (AID 885); note: nearly all actives have a fitted effect of over 65% in size
In short: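 Signal was normalized against complete inhibition by 57 uM ketoconazole. The reaction used 20nM CYP3A4 with 25uM Luciferin-PPXE, 10-min compound preincubation and a 60-min NADPH-supported step at RT.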

[9] = target: Cytochrome P450 2D6 (Homo sapiens) (UniProt P10635); experiment: qHTS Assay for Inhibitors and Substrates of Cytochrome P450 2D6 (AID 891); note: potency is the fitted concentration of half-maximal effect; nearly all actives have a fitted effect of over 60% in size
Sequence of Cytochrome P450 2D6 (Homo sapiens) (P10635 whole entry, looked up): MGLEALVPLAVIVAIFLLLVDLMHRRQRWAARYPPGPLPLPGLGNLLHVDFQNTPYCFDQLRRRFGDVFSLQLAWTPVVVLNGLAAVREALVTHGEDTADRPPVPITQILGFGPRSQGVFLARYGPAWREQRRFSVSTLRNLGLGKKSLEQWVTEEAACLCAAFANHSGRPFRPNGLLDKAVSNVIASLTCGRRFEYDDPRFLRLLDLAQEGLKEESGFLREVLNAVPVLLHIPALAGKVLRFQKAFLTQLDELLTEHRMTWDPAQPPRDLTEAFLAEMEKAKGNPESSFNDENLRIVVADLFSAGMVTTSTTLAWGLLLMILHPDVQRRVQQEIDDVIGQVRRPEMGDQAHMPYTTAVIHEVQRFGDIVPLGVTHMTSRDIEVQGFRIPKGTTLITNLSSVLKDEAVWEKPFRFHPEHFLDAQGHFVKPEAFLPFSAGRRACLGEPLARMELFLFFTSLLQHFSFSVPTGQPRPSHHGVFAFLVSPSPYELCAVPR
In short: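 Human CYP2D6 (5 nM) with 30 uM Luciferin-ME EGE (at Km) in 100 mM KPO4, compound preincubated 10 min, then NADPH regeneration system for 60 min at room temperature. Luciferin read by luminescence; normalized to 1.43 uM quinidine.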

[10] = Confirmation and Secondary Assay for Modulators of Hemoglobin Beta Chain Splicing at IVS2 654 locus (AID 910);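 note: HeLa cells stably carrying EGFP split by mutant beta-globin IVS2-654 intron; per-well total GFP intensity by laser scanning cytometry after 2-day treatment; % of control where 0% means no effect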
In short: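 Readout: per-well total peak green fluorescence (488 nm ex, 500–520 nm em) from objects 5–250 µm, reflecting correct splicing of an EGFP-654 reporter. Compounds were applied for 2 days at 37 °C to overnight-plated HeLa EGFP-654 cells; controls were DMSO and 500 nM IVS2-654 PNA.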

[11] = qHTS Assay for Identification of Small Molecule Agonists for Hypoxia Response Element Signaling Pathway (AID 914; active = well fitted activation curve with a large enough effect in the signal ratio, with a control signal flat, not every such curve was filed as active; the % refers to the signal ratio; note: potency is the fitted concentration of half-maximal effect); conditions: ME-180 (cervical carcinoma) HRE-bla reporter, beta-lactamase ratio, CoCl2, 17 h; activation: stronger effect = higher value
In short: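 Cells were plated overnight, pin-dosed with compound in a titration series, co-stimulated with EC50 CoCl2 and incubated 17 hours at 37 degrees Celsius. CCF4 substrate was then loaded, and AC50 values came from the 460nm/530nm ratio.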

[12] = Confirmation and Secondary Assay for Modulators of Hemoglobin Beta Chain Splicing at IVS2 705 locus (AID 930);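 note: HeLa cells stably expressing the EGFP-705 splicing reporter; GFP fluorescence per well restored by corrected splicing of the IVS2-705 intron in EGFP; % of control where 0% means no effect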
In short: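 Splice-correction reporter: EGFP cDNA split by beta-globin intron 2 bearing the 705 mutation, stably in HeLa. Compound incubation 2 days, 37C; fluorescent objects 5-250 µm summed per well.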

[13] = qHTS Assay for Lipid Storage Modulators (AID 1519; calls by dose curve); conditions: Drosophila S3 cells, BODIPY lipid droplet/cell ratio, laser cytometry, cells loaded with oleic acid
In short: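 Cells seeded at 5,000 per well were treated with compounds over a concentration series and loaded with oleic acid (400 uM, as added). Lipid droplet fluorescence (488 nm excitation, 500-530 nm channel) was read by laser-scanning cytometry and normalized to 20 uM Triacsin C.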

[14] = target: Ubiquitin carboxyl-terminal hydrolase 1 (Homo sapiens) (UniProt O94782); experiment: Inhibitors of USP1/UAF1: Pilot qHTS (AID 504865);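 note: rhodamine fluorescence freed from ubiquitin-rhodamine substrate followed over time; top concentration of the series differs between compounds; % is set by controls: 0 for no effect and ±100 for the full control effect; nearly all actives have a fitted effect of over 35% in size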
Sequence of Ubiquitin carboxyl-terminal hydrolase 1 (Homo sapiens) (O94782 whole entry, looked up): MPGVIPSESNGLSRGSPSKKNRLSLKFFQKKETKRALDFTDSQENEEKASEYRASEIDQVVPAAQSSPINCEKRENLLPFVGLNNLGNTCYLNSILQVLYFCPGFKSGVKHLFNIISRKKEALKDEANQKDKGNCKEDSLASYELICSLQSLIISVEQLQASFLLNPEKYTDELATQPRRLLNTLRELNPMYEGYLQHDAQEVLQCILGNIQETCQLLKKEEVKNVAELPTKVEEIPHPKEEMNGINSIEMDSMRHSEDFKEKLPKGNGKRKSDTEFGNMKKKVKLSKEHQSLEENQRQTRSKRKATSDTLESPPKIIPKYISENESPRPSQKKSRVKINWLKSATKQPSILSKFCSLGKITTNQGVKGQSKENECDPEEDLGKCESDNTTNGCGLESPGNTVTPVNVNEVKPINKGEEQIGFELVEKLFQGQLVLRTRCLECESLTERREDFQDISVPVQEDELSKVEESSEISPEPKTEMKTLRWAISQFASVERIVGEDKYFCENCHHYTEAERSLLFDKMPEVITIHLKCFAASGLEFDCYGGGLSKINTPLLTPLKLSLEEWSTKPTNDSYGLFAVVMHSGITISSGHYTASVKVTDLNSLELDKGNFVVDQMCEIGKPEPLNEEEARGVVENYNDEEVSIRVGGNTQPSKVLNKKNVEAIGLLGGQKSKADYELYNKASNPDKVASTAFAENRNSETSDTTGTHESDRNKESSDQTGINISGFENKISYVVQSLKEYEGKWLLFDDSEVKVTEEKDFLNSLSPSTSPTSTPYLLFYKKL
In short: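 In 50mM HEPES pH 7.8 containing 0.5mM EDTA, 1mM TCEP, 0.1 mg/ml BSA and 0.01% Tween-20, 1nM USP1/UAF1 is exposed to compound for 15 min, then Ub-Rho (150nM final) is added and fluorescence is read over time.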

[15] = system: Zika virus NS2B-NS3 protease; experiment: Primary screen GU AMC qHTS for Zika virus inhibitors (AID 1347154); note: potency is the fitted concentration of half-maximal effect; nearly all actives have a fitted effect of over 70% in size
In short: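 Fluorogenic AMC-substrate cleavage by noncovalent NS2B-NS3 protease complex (25 nM, pH 8.0 Tris buffer with Tween 20) followed for 15 minutes at room temperature (~20% conversion). Percent inhibition from ex340/em450 signal change, fitted by 4-parameter Hill equation.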

[16] = system: Zika virus NS2B-NS3 protease (linked construct); experiment: Primary screen NINDS Rhodamine qHTS for Zika virus inhibitors (AID 1347160); note: % is set by controls: 0 for no effect and ±100 for the full control effect; nearly all actives have a fitted effect of over 55% in size
In short: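 In 10 mM Tris-HCl pH 8.0 containing 0.01% Tween 20, linked NS2B-NS3 protease (25 nM final) is exposed to test compounds for 15 min. Cleavage of 1.5 microM Rhodamine110 substrate is tracked by fluorescence over 15 min.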

[17] = OV-KATE Cancer Cell Toxicity qHTS against the NCATS CANVASS Library (AID 1347345); note: % is set by controls: 0 for no effect and ±100 for the full control effect
In short: (§1)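 Step one: seed 1000 cells per well. Step two: incubate 4 h. Step three: add test compounds in 11 concentrations. Step four: culture 72 h, then add CellTiter-Glo and record luminescence after 15min.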

[18] = SW1088 Cancer Cell Toxicity qHTS against the NCATS CANVASS Library (AID 1347350); note: % is set by controls: 0 for no effect and ±100 for the full control effect; nearly all actives have a fitted effect of over 75% in size
In short: as §1

[19] = U-118MG Cancer Cell Toxicity qHTS against the NCATS CANVASS Library (AID 1347351); note: % is set by controls: 0 for no effect and ±100 for the full control effect
In short: as §1

[20] = COV-362 Cancer Cell Toxicity qHTS against the NCATS CANVASS Library (AID 1347352); note: % is set by controls: 0 for no effect and ±100 for the full control effect
In short: (§2)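 Cells were seeded at 1000 per well and allowed to settle 4 hours at 37 degrees C before pin transfer of compounds as an 11-point series. Viability was read by CellTiter-Glo luminescence after 72 hours' exposure.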

[21] = A2780 Cisplatin Sensitive Ovarian Cancer Cell Toxicity qHTS against the NCATS CANVASS Library (AID 1347353); note: nearly all actives have a fitted effect of over 60% in size
In short: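 A2780 cisplatin-sensitive cells (750 per well) were seeded, left 4 h at 37 °C, then pin-dosed in an 11-point series. After 72 h at 37 °C/5% CO2, viability was measured as ATPLite luminescence.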

[22] = UWB1.289-WTBRCA1 Cancer Cell Toxicity qHTS against the NCATS CANVASS Library (AID 1347354); note: % is set by controls: 0 for no effect and ±100 for the full control effect
In short: as §2

COc1ccc2c3c([nH]c2c1)C(C)=NCC3
2.64%: max response ([13]; measured here: lipid channel max response)
0.146%: max response ([13]; measured here: cell count channel max response)
active: Potency [1] 794 nM and 251 nM | Potency [9] 3.98 µM | Potency [11] 10 µM | Potency [15] 21.2 µM
inactive: activity change, negative = inhibition [2] -3.75% | Potency [3] > 20.6 µM and > 46 µM | Potency [4] > 20.6 µM and > 46 µM | outcome [5] | Potency [6] | Potency [7] | Potency [8] | Potency [10] | outcome [12] | activity change, negative = inhibition ([13]; at 25.7 µM (top of the series)) 1.66% | Potency [14] | Potency [16] | Potency [17] | Potency [18] | Potency [19] | Potency [20] | Potency [21] | Potency [22]
